Assay outcomes (PubChem)
A selection: hits, their analogues and other compounds. The true share with any hit is near 5.4%.
LASV entry inh = qHTS for Inhibitors of binding or entry into cells for Lassa Virus; Potency, µM (titrated, usually from 37.9 µM), most hits filed as inhibitors; hit rate 1.2% among 300,000; Lassa virus pseudotype entry inhibition, cell reporter; calls by dose curve; tested in HEK293 cells; also: nearly all actives have a fitted effect of over 50% in size
Sm TGR block = qHTS Assay for the Inhibitors of Schistosoma Mansoni Peroxiredoxins; Schistosoma mansoni thioredoxin glutathione reductase (TGR), Q962Y6; purified TGR, DTNB reduction, TNB absorbance 405 nm; Potency, µM (series often up to 114 µM), usual class: inhibitors; hit rate 3% among 360,000; AID 485364, 2010; active = well fitted inhibition curve with a large enough effect; inconclusive = small, poorly fitted or top-dose-only effect; inactive = no such curve, though single readings can be large or run the other way; also: nearly all actives have a fitted effect of over 60% in size
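TGR 20 nM + NADPH 100 uM (dispensed conc.), cpd preinc 15 min RT; start with NADPH (500 uM addition) then DTNB (15 mM addition). Kinetic TNB absorbance, 405 nm filter. Four-parameter Hill fit across titration.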
FMDV antiviral = High Throughput Screening for Foot and Mouth Disease Virus Antivirals; Potency, µM (titrated, usually from 57.9 µM), most hits filed as inhibitors; FMDV antiviral cell-based qHTS; hit rate 1.2% among 410,000; calls by dose curve; tested in HEK293T cells; also: read-out not given here; nearly all actives have a fitted effect of over 45% in size
MARV entry inh = qHTS for inhibitors of binding or entry into cells for Marburg Virus | Potency, µM (top dose mostly 37.8 µM), hits mostly inhibitors | hit rate 1.8% among 300,000 | Marburg virus pseudotyped entry inhibition, cell reporter; calls by dose curve; tested in HEK293 cells
Vaccinia mCherry = qHTS for Stage-Specific Inhibitors of Vaccinia Orthopoxvirus: mCherry Reporter Primary qHTS; Potency, µM (series often up to 36.5 µM), hits mostly inhibitors; hit rate 0.63% among 310,000; AID 720579, 2013; Vaccinia virus mCherry reporter infection, fluorescence; calls by dose curve; tested in A549 cells; also: nearly all actives have a fitted effect of over 35% in size
VACV Venus inh = qHTS for Stage-Specific Inhibitors of Vaccinia Orthopoxvirus: Venus Reporter Primary qHTS; Potency, µM (highest dose often 36.5 µM), hits mostly inhibitors; AID 720580, 2013; Vaccinia virus Venus reporter expression, fluorescence; hit rate 0.46% among 330,000; calls by dose curve; tested in A549 cells; also: nearly all actives have a fitted effect of over 30% in size
Of the large screens only hits and unclear results are named; the others gave an inactive call.

CCOC(=O)/C(C#N)=C/c1c(Oc2cccc(C)c2)nc2c(C)cccn2c1=O	none
Cc1ccc(NC(=O)c2cc(NC(=O)c3ccco3)ccc2N2CCOCC2)cc1	LASV entry inh inconclusive (no result: Vaccinia mCherry, VACV Venus inh)
Cc1ccnc(N2C(=O)c3cccc4c([N+](=O)[O-])ccc(c34)C2=O)c1	LASV entry inh inconclusive, FMDV antiviral inconclusive, MARV entry inh 21µM
Cc1ccccc1NC(=O)c1oc2c(c1C)-c1nn(Cc3cccc(Cl)c3)cc1CC2	none (no result: MARV entry inh)
Cn1c(CCC(=O)Nc2ccc(F)cc2)nc2cc(S(=O)(=O)N3CCOCC3)ccc21	none
CC(=O)SC(C[N+](=O)[O-])c1cn(C(C)=O)c2ccccc12 (configuration not stated)	Sm TGR block 4.5µM, FMDV antiviral 28µM
COc1ccc(N2C(=O)NC3CC2(C)Oc2ccc(Cl)cc23)cc1OC (configuration not stated)	LASV entry inh inconclusive, MARV entry inh inconclusive, Vaccinia mCherry inconclusive
O=C(CC(c1cccs1)N1Cc2ccccc2C1=O)Nc1ccccc1 (configuration not stated)	none (no result: MARV entry inh)
Brc1ccc(C2=CC(c3cccs3)n3ncnc3N2)cc1 (configuration not stated)	LASV entry inh inconclusive, Sm TGR block 22µM, MARV entry inh inconclusive, Vaccinia mCherry inconclusive
NC(=O)Cn1c(=O)n(CCCCCC(=O)NCc2ccccc2Cl)c(=O)c2sccc21	none
CN(Cc1ccco1)c1ccnc(-c2ccoc2)n1	none (no result: LASV entry inh, Sm TGR block, MARV entry inh)
Cc1occc1-c1nnc(SCCCC(=O)c2ccc(F)cc2)n1C	FMDV antiviral inconclusive, MARV entry inh inconclusive (no result: Vaccinia mCherry)
COc1cc(C2c3cc4c(cc3C(O)C3COC(=O)C23)OCO4)cc(OC)c1O (configuration not stated)	Vaccinia mCherry 14µM, VACV Venus inh inconclusive (no result: LASV entry inh, Sm TGR block, MARV entry inh)
CC(C)(C)c1ccc(NC(=O)N2CCN(c3ccc([N+](=O)[O-])cn3)CC2)cc1	LASV entry inh inconclusive, FMDV antiviral 22.4µM
COc1ccc(NS(=O)(=O)c2cccc(C(=O)NC3CCN(Cc4ccccc4)CC3)c2)cc1	LASV entry inh inconclusive, Sm TGR block inconclusive, MARV entry inh inconclusive
COc1ccc(NC(=O)c2cccc3ccccc23)cc1	Sm TGR block 89µM, MARV entry inh inconclusive
CCNC(=O)C1(C)CCN(Cc2ccccc2C#N)C1 (configuration not stated)	none (no result: LASV entry inh, Sm TGR block, MARV entry inh)
COc1ccc(N(Cc2ccccc2)S(=O)(=O)c2cccc(C(=O)NCC3CCCO3)c2)cc1 (configuration not stated)	LASV entry inh 3.2µM
Clc1ccc(OCCN2CCOCC2)cc1Cl	none
COc1ccc(C2/C=C\CN(CC3CC3)CC(=O)N2Cc2ccc(F)cc2)cc1 (configuration not stated)	none (no result: LASV entry inh, MARV entry inh)
Cc1ccc(OC(=O)c2cc(C)nn2C(C)(C)C)cc1	none (no result: LASV entry inh, MARV entry inh, Vaccinia mCherry, VACV Venus inh)
NC(=S)N/N=C/C=C/c1ccccc1	Vaccinia mCherry 1µM, VACV Venus inh 0.79µM
CCCN1CCN(C(=O)c2noc3c2COc2ccc(C)cc2-3)CC1	Sm TGR block 5µM (no result: LASV entry inh, MARV entry inh)
COc1ccc(Oc2ccc(/C=C/C(=O)c3cccc(OC)c3)cc2[N+](=O)[O-])cc1	LASV entry inh inconclusive, FMDV antiviral 32µM, MARV entry inh inconclusive
NC(=O)c1ccsc1NC(=O)COC(=O)Cc1cccc2ccccc12	FMDV antiviral 31.6µM, MARV entry inh 7.08µM, VACV Venus inh inconclusive
COc1ccc(NC(=O)CCN2CCCC(C)C2)cc1 (configuration not stated)	Sm TGR block 89µM
COc1ccc2c(c1)CO[C@H]([C@H](O)COC(C)=O)[C@H]2C=Cc1ccccc1	none (no result: LASV entry inh, Sm TGR block, FMDV antiviral, Vaccinia mCherry, VACV Venus inh)
CCN1CCN(C(c2ccccc2)c2c(O)cc(C)n(Cc3ccco3)c2=O)CC1 (configuration not stated)	Sm TGR block 4.5µM (no result: MARV entry inh)
CCOC(=O)c1ccc(NC(=O)CC2C(=O)N(c3ccc(F)cc3)C(=O)N2Cc2cccnc2)cc1 (configuration not stated)	none (no result: MARV entry inh)
O=C(CN1C(=O)/C(=C/c2ccco2)SC1=S)Nc1ccc(O)c(C(=O)O)c1	Sm TGR block 14.1µM (no result: LASV entry inh, MARV entry inh, Vaccinia mCherry, VACV Venus inh)
O=C(O)c1ncn(Cc2ccc(Br)cc2)c1C(=O)O	FMDV antiviral 35µM, MARV entry inh inconclusive
CSc1cccc(NC(=O)CC(c2ccc(F)cc2)N2Cc3ccccc3C2=O)c1 (configuration not stated)	FMDV antiviral inconclusive (no result: MARV entry inh)
O=C(CCS(=O)(=O)c1ccccc1)Nc1nc2cc3c(cc2s1)OCCO3	Sm TGR block 10µM (no result: LASV entry inh, MARV entry inh, Vaccinia mCherry, VACV Venus inh)
Cc1ccc(NC(=O)c2cc(N3C(=O)C=CC3=O)ccc2Cl)cc1C	Sm TGR block 0.79µM, MARV entry inh inconclusive
O=C(c1ccc(F)cc1)N1CCC(c2ccccc2)C1 (configuration not stated)	none
O=c1c2cn[nH]c2nc(SCc2ccc3c(c2)OCCO3)n1-c1ccccc1	LASV entry inh inconclusive, FMDV antiviral 25µM, MARV entry inh inconclusive, VACV Venus inh inconclusive
CC(NC(=O)c1cccc(S(=O)(=O)N2CCN(Cc3ccccc3)CC2)c1)c1ccc(Cl)cc1 (configuration not stated)	LASV entry inh 0.891µM, MARV entry inh inconclusive, Vaccinia mCherry inconclusive
CCc1ccc(CN(C)C(=O)c2ccc3c(=O)n4c(nc3c2)CCC4)cc1	Sm TGR block inconclusive
CN(C)c1cc[n+](CC(=O)N2c3ccccc3Sc3ccccc32)cc1	none (no result: Sm TGR block)
Nc1nc(-c2ccc(F)cc2)cc(C(F)(F)F)n1	LASV entry inh inconclusive
CCOc1ccc(CNC(=O)C2CCN(c3nc4ccccc4nc3C(F)(F)F)CC2)cc1OC	none (no result: MARV entry inh)
CCOc1ccc(/C(C)=N/N2C(=O)C(CC(=O)Nc3ccc(OC)cc3[N+](=O)[O-])SC2=Nc2cccc(C)c2C)cc1 (configuration not stated)	LASV entry inh inconclusive, Sm TGR block 17.8µM
CC(C)CN1CCC2(CC1)CCN(C(=O)c1cc(C(F)(F)F)cc(C(F)(F)F)c1)CC2	none (no result: LASV entry inh, Sm TGR block, MARV entry inh, Vaccinia mCherry, VACV Venus inh)
Oc1ccc(-c2cnns2)c(O)c1	LASV entry inh 11µM, Sm TGR block 79µM, MARV entry inh inconclusive
O=C1[C@@H]2[C@@H]3C[C@@H]([C@H]4ON=C(c5ccc(Cl)cc5)[C@@H]34)[C@@H]2C(=O)N1c1ccc2c(c1)OCO2	MARV entry inh inconclusive
CCCn1c(SCC(=O)c2ccc3c(c2)OCCO3)nnc1-c1ccco1	LASV entry inh inconclusive, Sm TGR block inconclusive
Cn1nc(C(=O)Nc2nc(-c3ccccn3)cs2)c2ccccc2c1=O	MARV entry inh inconclusive
CC(=C/c1ccco1)/C=N/NC(=O)c1ccncc1	Sm TGR block 44.7µM, Vaccinia mCherry inconclusive
Cc1c(C(=O)NC2CCN(Cc3ccccc3)C2)oc2ccc(Br)cc12 (configuration not stated)	LASV entry inh inconclusive, MARV entry inh inconclusive
O=C(CSc1nc(=O)[nH]c2c1CCCC2)Nc1ccc(Cl)c(Cl)c1	none (no result: MARV entry inh)
CCOC(=O)c1c(NC(=O)COc2ccc(OC)cc2)sc(C(=O)N(CC)CC)c1C	FMDV antiviral inconclusive, MARV entry inh inconclusive, Vaccinia mCherry inconclusive, VACV Venus inh inconclusive
